Source: PubChem BioAssay (NCI)
About 83,000 compounds went through this panel and 20% of them were active in at least one assay; those are over-represented in the sample as a whole.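 The endpoint reported here, percent growth, reads 100 for growth as untreated, 0 for no net growth and -100 for all cells dead.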 A number with no mark means an inactive call. Active and inactive are the calls of the source. Rule for the calls: active = growth percent below 10; inactive = the rest.

Tested on: MDA-MB-468 breast
Assay: NCI-60 one-dose screen, 48 h (100 = growth as untreated, 0 = no growth, -100 = all killed)
Conditions: 10 µM unless noted

Row | Structure (SMILES) | growth
1 | COc1cc(-c2nn(-c3ccc(Br)cc3)cc2C(=O)O)ccc1O | 103%
2 | CCN(CC)C(=O)O/N=C(/C)c1ccccc1 | 96.5%
3 | c1ccc2c(c1)ncn2-c1nc2ccccc2n2c1nc1ccccc12 | -40.5% (active)
4 | CCn1c(SC/C(=N/O)c2ccccc2)nnc1-c1ccccc1 | 108%
5 | COc1ccc(Sc2ccc3[nH]c(=O)nc(N)c3c2)cc1 | 92.7%
6 | CCCOC(=O)N[C@H]1CCc2cc(OC)c(OC)c(OC)c2-c2ccc(SC)c(=O)cc21 | -16.8% (active)
7 | CSc1ccc(C(=NNS(=O)(=O)c2ccc(C)cc2)c2ccc(Cl)cc2)cc1 | 112%
8 | O=S(=O)(NCCCNc1cc(-c2c(-c3cccc(O)c3)nc3sccn23)ccn1)c1cccc(Cl)c1 | 37.2%
9 | CC(=N\N=C(N)N)/C(=N/N=C(N)N)c1ccccc1 | 39.6%
10 | Cc1cc2nc(CC(=O)c3ccccc3)c(=O)[nH]c2cc1C | 103%
11 | COc1cc(Cl)cc(-c2nn(-c3cccc(NC(=O)c4ccc(Cl)c(Cl)c4)c3)cc2-c2ccncc2)c1 | 54.6%
12 | COc1ccc(-c2nnc(SCC(=O)Nc3ccc(/C(C)=N\O)cc3)n2-c2ccccc2)cc1OC | 78.5%
13 | C=C1C(=O)O[C@H]2[C@H]1CC/C(COC(=O)NCc1c[nH]c3ccc(F)cc13)=C\CC[C@@]1(C)O[C@@H]21 | -58.1% (active)
14 | Nc1nc(N)nc(NCc2ccccc2)n1 | 114%
15 | CCCSc1nc(Nc2ccc(/C(C)=N\NC(N)=S)cc2)c(C#N)c(-c2ccccc2)n1 | 66.5%
16 | COc1cc(C2CC(=O)Nc3c2c(C)nn3-c2nc3ccccc3[nH]2)cc(OC)c1O (stereo not given) | 18.5%
17 | COc1ccc(OC)c(NC=O)c1 | 97%
18 | CS(=O)/C(C#N)=C\C=C\c1cccc(Cl)c1 (stereo not given) | 3.26% (active)
19 | COc1cc(CNC(=O)c2ccsc2Nc2ccnc(C(F)(F)F)c2)ccc1O | 95.6%
20 | COc1ccc(C(=O)c2cc3c(OC)c(OC)c(OC)cc3[nH]2)cc1 | 20.6%

Row | Structure (SMILES) | growth
21 | Nc1ncnc2c1c(-c1cccc(OCc3ccccc3)c1)cn2C1CC(CN2CCC2)C1 (stereo not given) | -12.3% (active)
22 | COc1ccc(OC)c2c1[nH]c(=O)c1c3ccccc3cn21 | -23.3% (active)
23 | O=[N+]([O-])c1ccc(C=C2C(Cl)=C(Cl)C(Cl)=C2Cl)cc1 | 48.3%
24 | O=[N+]([O-])c1ccc(-c2ncc(-c3ccc(O)cc3O)[nH]2)cc1 | 107%
25 | Oc1ccc(/C=N/Nc2nnc(N/N=C/c3ccc(O)cc3O)c3ccccc23)c(O)c1 | -47.3% (active)
26 | Clc1ccc2c(OCCCN3CCOCC3)c3oc4ccccc4c3nc2c1 | 21.1%
27 | C(=C\c1nccc2c1[nH]c1ccccc12)/c1ccccc1 | -54% (active)
28 | O=C(NCc1ccccc1)c1ccc2c(c1)NC(=O)[C@@H]1CCCN21 | 103%
29 | CN(C)c1ccc(Cc2ccc(N(C)C)cc2Cl)c(Cl)c1 | 88.7%
30 | CN1C(=O)C2(NN=C(c3cccc4ccccc34)S2)c2ccccc21 (stereo not given) | 32.4%
31 | COc1cc(-n2nc(C(=O)Nc3ccc(C(=O)O)cc3)nc2-c2ccccc2)cc(OC)c1OC | 0.458% (active)
32 | COc1cnc2c(c1)C(=O)c1c-2n(CCCN2CCOCC2)c(=O)c2cc(F)ccc12 | -50.1% (active)
33 | COc1cccc(C(=O)N(c2ccc(F)c(F)c2)C(C(=O)NC(C)(C)C)c2cc3c(C)cc(C)cc3nc2Cl)c1 (stereo not given) | 35.2%
34 | O=C(Nc1ncc(Cc2ccc(Cl)c(C(F)(F)F)c2)s1)c1ccc2nnsc2c1 | 26.3%
35 | Nc1ccccc1SC(CC(=O)c1ccccc1)c1c(Cl)cccc1Cl (stereo not given) | 64.7%
36 | Cc1ccc(C2CC(c3ccc(Nc4nc(NCCO)nc(Nc5ccc(Cl)cc5)n4)cc3)=Nc3c(N)nc(N)nc3N2)cc1 (stereo not given) | -80% (active)
37 | CCNc1ncnc2c1cnn2C1CCCO1 (stereo not given) | 102%
38 | CC(=O)c1ccc(Nc2nccc(-c3ccc(Cl)cc3)n2)cc1 | 76.7%
39 | CNC(=S)NNC(=O)C1CC1 | 108%
40 | O=S(=O)(Nc1cc(Sc2nc3ccccc3s2)c(O)c2ccccc12)c1ccc2ccccc2c1 | -0.0972% (active)
